Assay results from PubChem BioAssay (NCATS).
Results filed as inconclusive are left out. Values without a mark were called inactive. Activity calls are given as the source filed them. The call rests on the fitted dose curve; tested in HEK293 reporter line.
On the % scale 0 is the no-effect control and ±100 the full control effect; potency means the concentration at half of the fitted maximal effect.

Assay: qHTS for Inhibitors of the Functional Ribonucleoprotein Complex (vRNP) of Lassa (LASV) Arenavirus: Viability assay - alamar blue signal for LASV Primary Screen (AID 1347083); further: nearly all actives have a fitted effect of over 80% in size
Details: cell viability, alamar blue fluorescence (LASV minigenome counter-screen); series mostly up to 57.5 µM; activity change, negative = reduced viability: at the top concentration
In the case of COc1ccc(-c2coc3cc(O)ccc3c2=O)cc1OC, the “activity change, negative = reduced viability” value is reported as -11.9%. For C#CCCC[C@@H]1OC(=O)CNC(=O)C([C@@H](C)CC)NC(=O)[C@@H]2CCCN2C(=O)C([C@@H](C)CC)OC(=O)[C@H](Cc2ccccc2)N(C)C(=O)[C@H](C(C)C)NC(=O)C1(C)C (stereo not given in full), the “activity change, negative = reduced viability” value was 8.46%. For c1ccc(-c2ccncc2)cc1, the “activity change, negative = reduced viability” value was 0.127%. For C=C1C(=O)O[C@H]2C[C@]3(C)C([C@@H](OC(=O)/C(C)=C/C)[C@H]12)[C@](C)(O)CC[C@H]3O (stereo not given in full), the “activity change, negative = reduced viability” value was -12.1%. With C=C1[C@@H]2C[C@]3(C(CC2=O)[C@]24C5C[C@H]3[C@H]2N(CC)C[C@]5(C)CC[C@@H]4O)[C@@H]1O (stereo not given in full) the “activity change, negative = reduced viability” value was 10.5%. In the case of O=c1ccn([C@H]2C[C@H](O)[C@@H](CO)O2)c(=O)[nH]1, the “activity change, negative = reduced viability” value is reported as 0.847%. In the case of O=C1C=C(O)c2c(O)cc(O)c(O)c2C1=O, the “activity change, negative = reduced viability” value is reported as -8.31%. For CC1CCC[C@H](O)CCCCCc2cc(O)cc(O)c2C(=O)O1 (stereo not given in full), the “activity change, negative = reduced viability” value was -9.08%. With CCCCCCCC(=O)C(C)C(=O)N(C)[C@H](Cc1ccc(OC)cc1)C(=O)N(C)[C@H](C(N)=O)C(C)C (stereo not given in full) the “activity change, negative = reduced viability” value was 8.33%. With COc1c2n(C)ccc3c-2n(c(=O)c1=O)c1ccccc31 the “activity change, negative = reduced viability” value was 2.94%. In the case of CCCCCCCCCCCCCCCC(=O)OC(CO)CO, the “activity change, negative = reduced viability” value is reported as 14.1%. For O=c1c(-c2ccc(O)cc2)coc2cc(OC3O[C@H](CO)[C@H](O)[C@H](O)[C@H]3O)cc(O)c12 (stereo not given in full), the Potency was 17.2 µM (active). In the case of C[C@H]1CC[C@@H]2[C@@H](C)[C@H]3C(C[C@H]4C5CC[C@H]6C[C@@H](O)CC[C@]6(C)C5CC[C@]34C)N2C1 (stereo not given in full), the “activity change, negative = reduced viability” value is reported as 14%. In the case of Cc1nc(C)c(C)nc1C, the “activity change, negative = reduced viability” value is reported as 7.56% [at 115 µM]. In the case of c1ccc(CN(Cc2ccccc2)Cc2ccccc2)cc1, the “activity change, negative = reduced viability” value is reported as 28.1% [at 115 µM]. In the case of COC(=O)Cc1ccccc1, the “activity change, negative = reduced viability” value is reported as 6.72% [at 115 µM]. For CN(CC=CC#CC(C)(C)C)Cc1cccc2ccccc12, the “activity change, negative = reduced viability” value was -1.4%. For COc1ccc2cc1Oc1ccc(cc1)CC1c3cc(c(OC)cc3CCN1C)Oc1c(OC)c(OC)c(OC)c3c1C(C2)N(C)CC3 (stereo not given), the “activity change, negative = reduced viability” value was -3.63% [at 24.7 µM]. With CC1(C)C[C@H](O)[C@]2(CO)[C@H](O)C[C@]3(C)C(=CCC4[C@@]5(C)CC[C@H](O)C(C)(C)C5CC[C@]43C)[C@@H]2C1 (stereo not given in full) the “activity change, negative = reduced viability” value was 5.47%. In the case of CCN1C[C@]2(C)CCC(OC)[C@@]34C5C[C@@H]6CC[C@@](O)(C5C(=O)O6)[C@@H](C(O)C23)[C@@H]14 (stereo not given in full), the “activity change, negative = reduced viability” value is reported as 16.2%. In the case of c1cnc2c(-c3nccc4c3[nH]c3ccccc34)cccc2c1, the “activity change, negative = reduced viability” value is reported as -9.6%. With CC1=CCC[C@@H]2[C@@](C)(CC/C(C)=C/C(=O)O)[C@H](C)CC[C@@]12C the “activity change, negative = reduced viability” value was 9.55%. For C=C(C)[C@@H]1CC[C@]2(C(=O)O)CC[C@]3(C)C(CCC4[C@@]5(C)CC[C@H](O)C(C)(C)C5CC[C@]43C)C12 (stereo not given in full), the “activity change, negative = reduced viability” value was 2.98%. With COc1ccc(-c2coc3cc(OC)cc(O)c3c2=O)cc1 the “activity change, negative = reduced viability” value was -4%. With OCc1ccccc1O[C@@H]1O[C@H](CO)[C@H](O)[C@H](O)[C@H]1O the “activity change, negative = reduced viability” value was -16.1%. With C=C(C=O)C[C@@H]1C[C@H](O)C2OC3C[C@]4(C)OC5/C=C\CC6OC7C(CC=CCC6OC5CCCC4OC3CC2O1)OC1CC2OC3CC(=O)OC3C[C@@H](C)C[C@@]2(C)OC1C[C@@H]7C (stereo not given in full) the “activity change, negative = reduced viability” value was 2.93%. With COc1c2c(c(CCC(=O)O)c3c1C=CC(C)(C)O3)OC(C)(C)C=C2 the “activity change, negative = reduced viability” value was 6.76%. With C=C(C)C(O)CC/C(C)=C/Cc1c(O)ccc(C(=O)/C=C/c2ccc(O)cc2)c1O (stereo not given) the “activity change, negative = reduced viability” value was -10.9%. For CC(C)CNC(=O)/C=C/C=C/CCCCCC/C=C/c1ccc2c(c1)OCO2, the “activity change, negative = reduced viability” value was 9.29%. In the case of NCCC(=O)c1ccccc1N, the “activity change, negative = reduced viability” value is reported as 7.1%. In the case of CC(C)C/C=C(\C=O)c1ccccc1, the “activity change, negative = reduced viability” value is reported as -0.719% [at 115 µM]. With C=C1[C@@H](OC(C)=O)CC[C@]2(C)[C@@H]1C[C@@H]1C[C@H](OC(C)=O)C(C)=C([C@@H](OC(C)=O)[C@@H]2OC(C)=O)C1(C)C the “activity change, negative = reduced viability” value was 15%. With Cc1cc(OCCCc2c(C(=O)O)n(Cc3cccnc3)c3c(-c4c(COc5ccc(N6CCN([S+](C)(=O)[O-])CC6)cc5)nn(C)c4C)cccc23)cc(C)c1Cl the “activity change, negative = reduced viability” value was -21%. With CC(C)=CCC[C@](C)(O[C@@H]1O[C@H](CO[C@@H]2OC[C@H](O[C@@H]3OC[C@@H](O)[C@H](O)[C@H]3O)[C@H](O)[C@H]2O)[C@@H](O)[C@H](O)[C@H]1O)C1CC[C@]2(C)C1[C@H](O)CC1[C@@]3(C)CC[C@H](O)C(C)(C)C3[C@@H](O)C[C@]12C (stereo not given in full) the “activity change, negative = reduced viability” value was 19.2%. In the case of CCOC(=O)/C=C/c1ccccc1, the “activity change, negative = reduced viability” value is reported as 24.8% [at 115 µM]. For COc1cc2c(cc1O)[C@@H]1Cc3cc(O)c(OC)cc3[C@H](C2)N1C, the “activity change, negative = reduced viability” value was 1.58%. In the case of O=C(O)Cc1ccc(O)cc1, the “activity change, negative = reduced viability” value is reported as 29.3%. With N=C1SC(=Cc2ccc(-c3ccc4c(c3)C(=O)NC4=O)o2)C(=O)N1c1ccc(Br)cc1 the “activity change, negative = reduced viability” value was -1.31%. In the case of C[C@]12CC[C@@H](O)CC1=CC(=O)C1C2CC[C@]2(C)C(=O)[C@H](O)CC12 (stereo not given in full), the “activity change, negative = reduced viability” value is reported as 20.4%. For COc1ccc([C@@]23Oc4cc(OC)cc(OC)c4[C@]2(O)[C@H](O)[C@H](C(=O)N(C)C)[C@H]3c2ccccc2)cc1, the “activity change, negative = reduced viability” value was -130%.
